Source: PubChem BioAssay (NCI)
Compounds without any hit were thinned out: in the full panel of roughly 79,000, 15% have a hit. Activity calls are given as the source filed them. Cut-off read from the data, not from the text of the source: active = growth inhibition above about 70%; inactive = the rest.

Columns and labels:
[1] = NCI Yeast Anticancer Drug Screen. Data for the wt1 strain (AID 149);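 note: 0% = growth of vehicle-treated wt1 cultures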; conditions: S. cerevisiae wt1 strain (SPY 50644) growth inhibition, active compounds read high
Method in brief: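 Yeast wt1 strain exposed to compounds; growth inhibition measured relative to vehicle-treated controls.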

[2] = NCI Yeast Anticancer Drug Screen. Data for the rad50EPP+ strain (AID 151);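 note: 0% = growth of vehicle-treated control cultures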; conditions: S. cerevisiae rad50 mutant strain, active compounds read high
Method in brief: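 One strain with a rad50 alteration (rad50EPP+) was compound-treated, its growth then compared to that of vehicle controls.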

[3] = NCI Yeast Anticancer Drug Screen. Data for the mgt1 strain (AID 153); conditions: S. cerevisiae mgt1 mutant growth inhibition, active compounds read high
Method in brief: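 After exposure of the mgt1 yeast mutant to compound, growth was measured and reported as inhibition compared with vehicle controls.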

[4] = NCI Yeast Anticancer Drug Screen. Data for the rad50 strain (AID 155);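 note: 0% = growth of vehicle-only cultures of the same strain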; conditions: S. cerevisiae rad50 strain growth inhibition, active compounds read high
Method in brief: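 Yeast carrying a defined DNA repair defect were exposed to test compounds, and growth was compared with vehicle-treated controls to give percent inhibition.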

[5] = NCI Yeast Anticancer Drug Screen. Data for the mec2-1 strain (AID 157); conditions: S. cerevisiae mec2-1 strain, active compounds read high
Method in brief: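 Test agents were screened against the mec2-1 yeast strain, with defined DNA repair or cell cycle alteration. Growth was scored as inhibition against vehicle-only controls.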

[6] = NCI Yeast Anticancer Drug Screen. Data for the rad14 strain (AID 159);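 note: 0% = growth of vehicle-treated control cultures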; conditions: S. cerevisiae rad14 strain growth inhibition, active compounds read high
Method in brief: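 Yeast cells carrying a defined DNA-repair defect were exposed to compounds, and growth inhibition was calculated relative to vehicle-treated control cultures.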

[7] = NCI Yeast Anticancer Drug Screen. Data for the sgs1 mgt1 strain (AID 161);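 note: 0% = growth of cultures given vehicle only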; conditions: S. cerevisiae sgs1 mgt1 strain, active compounds read high
Method in brief: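 Test agents were incubated with a DNA-repair-mutant yeast strain. Growth was then read and compared against vehicle-treated controls.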

[8] = NCI Yeast Anticancer Drug Screen. Data for the CLN2oe strain (AID 163);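 note: 0% = growth of vehicle-only control cultures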; conditions: S. cerevisiae CLN2oe strain, active compounds read high
Method in brief: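 Here, growth inhibition in a cell-cycle-altered yeast strain after compound exposure was quantified against vehicle control growth.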

[9] = NCI Yeast Anticancer Drug Screen. Data for the cln2 rad14 strain (AID 165);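 note: 0% = growth equal to vehicle treated cultures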; conditions: S. cerevisiae cln2 rad14 strain, active compounds read high
Method in brief: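 Growth of compound-exposed yeast (cln2 rad14 genotype) measured and expressed as inhibition relative to vehicle.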

[10] = NCI Yeast Anticancer Drug Screen. Data for the bub3 strain (AID 167); conditions: S. cerevisiae bub3 mutant strain, active compounds read high
Method in brief: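 Compounds were applied to a genetically altered yeast strain carrying a cell-cycle control defect. Growth inhibition was scored against vehicle-treated controls.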

[11] = NCI Yeast Anticancer Drug Screen. Data for the wt2 strain (AID 169);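 note: 0% = growth of vehicle-treated yeast cultures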; conditions: S. cerevisiae wt2 strain growth inhibition, active compounds read high
Method in brief: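 Genetically defined yeast strains from a DNA-repair/cell-cycle panel were used. Compound-exposed yeast growth was measured, and the inhibition was calculated relative to vehicle treatment.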

[12] = NCI Yeast Anticancer Drug Screen. Data for the mlh1 strain (AID 171);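 note: 0% = growth of vehicle-treated control cultures of the same strain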; conditions: S. cerevisiae mlh1 strain growth inhibition, active compounds read high
Method in brief: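 Here the genetically defined yeast mutant is grown with each compound, and the extent to which its growth falls below that of vehicle-exposed cells is reported.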

[13] = NCI Yeast Anticancer Drug Screen. Data for the sgs1 strain (AID 173);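 note: 0% = growth of vehicle-only control cultures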; conditions: S. cerevisiae sgs1 mutant, active compounds read high
Method in brief: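 Relative growth inhibition, referenced to vehicle, was determined in a yeast strain with a defined alteration affecting DNA damage repair or cell cycle control after compound exposure.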

[14] = NCI Yeast Anticancer Drug Screen. Data for the mlh1 rad18 strain (AID 175); conditions: S. cerevisiae mlh1 rad18 strain growth inhibition, active compounds read high
Method in brief: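 In this whole-cell yeast screen, a strain with altered DNA damage repair is challenged with compound, and its growth is measured against matched vehicle-treated controls.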

[15] = NCI Yeast Anticancer Drug Screen. Data for the rad18 strain (AID 177); conditions: S. cerevisiae rad18 mutant growth inhibition, active compounds read high
Method in brief: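 Screen uses a yeast strain with a defined lesion in DNA damage repair; compound effect is read as loss of growth compared to untreated vehicle cultures.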

[16] = at 5.0 µM (retest, dose inferred, filed as 0.5)
[17] = at 50.0 µM (retest, dose inferred, filed as 5.0)

Measured: growth inhibition

CC(C)N(CCCNc1c2ccccc2nc2cccc([N+](=O)[O-])c12)C(C)C
active: [1]; at 33.0 µM 94% | [1]; at 100.0 µM 98% | [2]; at 3.7 µM 86% | [2]; at 11.0 µM 93% | [2]; at 33.0 µM 95% | [2]; at 100.0 µM 96% | [3]; at 33.0 µM 97% | [3]; at 100.0 µM 99% | [4]; at 3.7 µM 82% | [4]; [16] 86% | [4]; at 11.0 µM 92% | [4]; at 33.0 µM 94% | [4]; [17] 98% | [4]; at 50.0 µM 92.8% | [4]; at 100.0 µM 97% | [5]; at 3.7 µM 76% | [5]; [16] 88% | [5]; at 11.0 µM 97% | [5]; at 33.0 µM 98% | [5]; [17] 99% | [5]; at 50.0 µM 94.5% | [5]; at 100.0 µM 99% | [6]; at 1.2 µM 93% | [6]; at 3.7 µM 98% | [6]; at 11.0 µM 99% | [6]; at 33.0 µM 99% | [6]; at 100.0 µM 99% | [7]; [16] 91% | [7]; [17] 98% | [7]; at 50.0 µM 94.5% | [8]; at 33.0 µM 91% | [8]; at 100.0 µM 96% | [9]; [16] 97% | [9]; [17] 98% | [9]; at 50.0 µM 95.7% | [10]; at 33.0 µM 90% | [10]; [17] 97% | [10]; at 100.0 µM 98% | [11]; at 33.0 µM 96% | [11]; at 100.0 µM 98% | [12]; at 11.0 µM 72% | [12]; at 33.0 µM 96% | [12]; at 100.0 µM 98% | [13]; at 1.2 µM 80% | [13]; at 3.7 µM 91% | [13]; at 11.0 µM 95% | [13]; at 33.0 µM 97% | [13]; at 100.0 µM 98% | [14]; [16] 93% | [14]; [17] 98% | [14]; at 50.0 µM 95.9% | [15]; at 1.2 µM 95% | [15]; at 3.7 µM 95% | [15]; at 11.0 µM 95% | [15]; at 33.0 µM 95% | [15]; at 100.0 µM 98%
inactive: [1]; at 1.2 µM 0% | [1]; at 3.7 µM 5% | [1]; at 11.0 µM 43% | [2]; at 1.2 µM 52% | [3]; at 1.2 µM -1% | [3]; at 3.7 µM 8% | [3]; at 11.0 µM 67% | [4]; at 1.2 µM 42% | [5]; at 1.2 µM 12% | [8]; at 1.2 µM -9% | [8]; at 3.7 µM -12% | [8]; at 11.0 µM 51% | [10]; at 1.2 µM -20% | [10]; at 3.7 µM -18% | [10]; [16] -10% | [10]; at 11.0 µM 17% | [10]; at 50.0 µM 33.5% | [11]; at 1.2 µM 1% | [11]; at 3.7 µM 14% | [11]; at 11.0 µM 68% | [12]; at 1.2 µM 6% | [12]; at 3.7 µM 14%
